The results in this text go back to PMC5540273 (PLoS ONE, 2017).

Conditions in all cases: concentration: 1 μM, replicates: in singlicate; n = 1
The subject of assay [1] is PRKD3.
The test system of assay [2] is PRKG1.
The test system of assay [3] is PRKG2.
For assay [4], the system named is T1, PRKR.
T1 construct: gene EIF2AK2

The subject of assay [5] is PRKX.
Assay [6] deals with PRP4.
For assay [7], the system named is T2, PYK2.
T2 construct: gene PTK2B

Assay [8] deals with QSK.
The test system of assay [9] is RAF1.
In assay [10] the test system is RET.
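Note: KINOMEscan kinase panel screen.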

Turning to `CS(=O)(=O)c1cccc(CNc2nc(Nc3ccc4c(c3)CCC(=O)N4)ncc2C(F)(F)F)c1`, the “%Inh” value in assay [1] came to 4%; in [2], 0%; in assay [3], 0%; in assay [4], 0%; in [5], 0%; in [6] it was 30%. Further, the “%Inh” value in [7] is reported as 26%; in assay [8], 0%; in assay [9], 0%; in assay [10] it was 90.1%.

Consider `Cc1ccc(-c2ccc3occ(-c4ccc(S(C)=O)cc4)c3c2)nn1` (stereo not shown), for which the “%Inh” value in [1] came to 0%; in [2], 14%; in assay [3], 0%; in assay [4], 0%; in [5] it was 0%; in [6], 13%. The “%Inh” value worked out at 0% in assay [7], 0% in assay [8], 6% in [9] and 0% in [10].

`Cn1cc(-c2cnc(N)c3c(-c4ccc5c(c4)CCN5C(=O)Cc4ccccc4)csc23)cn1` [GSK2593074]: the “%Inh” value in [1] worked out at 0%; in assay [2] it was 0%; in assay [3], 0%; in [4], 8%; in [5], 0%; in assay [6], 0%. For the same compound, the “%Inh” value in [7] stood at 6%; in assay [8] it was 1%; in assay [9], 0%; in [10], 34%.

Consider `COc1cccc(CC(=O)N2CCc3cc(-c4cn(C)c5ncnc(N)c45)ccc32)c1` [GSK2608899], for which the “%Inh” value in assay [1] is 0%; in [2], 22%; in assay [3], 0%; in assay [4], 15%; in [5], 3%; in assay [6] it was 0%. The “%Inh” value is recorded as 25% in [7], 11% in assay [8], 0% in [9] and 37% in assay [10].

Take `COc1cccc(NC(=O)NCCNc2ccnc(Nc3ccc(F)cc3)n2)c1` [GSK1379879]: the “%Inh” value was found to be 0% in assay [1]; 4% in assay [2]; 0% in [3]; 0% in [4]; 14% in assay [5]; 49% in assay [6]. Moreover, the “%Inh” value was 21% in [7], 0% in [8], 15% in assay [9] and 0% in [10].

On to `Fc1cc(Cl)ccc1Nc1ccnc2cc(-c3ccc(CN4CCSCC4)o3)ccc12` [GW560106], for which the “%Inh” value in [1] was 0%; in assay [2], 27%; in assay [3] it was 66%; in [4], 3%; in assay [5], 1%; in assay [6], 29%. In addition, the “%Inh” value in [7] was 0%; in assay [8], 63%; in [9], 12%; in assay [10], 98.3%.

With `CC(C)c1nc(-c2cccc(NS(=O)(=O)c3c(F)cccc3F)c2)c(-c2ccnc(Nc3ccc(N4CCOCC4)nc3)n2)s1.Cl` [GSK1723980], the “%Inh” value stood at 100% in [1]; 0% in [2]; 0% in [3]; 29% in assay [4]; 7% in assay [5]; 0% in [6]. Also, the “%Inh” value in [7] is on record as 25%; in assay [8] it was 82%; in [9] it was 99.4%; in [10] it was 99.6%.

Consider `CCOc1nccc(-c2c(-c3ccc(F)cc3)ncn2C2CCNCC2)n1` [SB-249175], for which the “%Inh” value in assay [1] is on record as 19%; in assay [2], 0%; in assay [3], 12%; in assay [4], 16%; in assay [5], 0%; in [6], 0%. Also, the “%Inh” value is recorded as 16% in assay [7], 20% in assay [8], 19% in [9] and 32% in [10].

For `COC(=O)Nc1nc2ccc(Oc3ccc(NC(=O)Nc4cc(C(F)(F)F)ccc4F)cc3)cc2[nH]1.Cl` [GW654607], the “%Inh” value in assay [1] is reported as 15%; in assay [2], 9%; in assay [3] it was 10%; in assay [4], 3%; in assay [5], 10%; in assay [6], 0%. For the same compound, the “%Inh” value in assay [7] turned out to be 15%; in [8] it was 28%; in assay [9], 91.3%; in assay [10], 100%.

In the case of `O=C(Nc1n[nH]c2cc(-c3cccs3)ccc12)C1CC1` [SB-731284], the “%Inh” value in [1] is listed as 7%; in [2], 8%; in [3] it was 22%; in [4], 0%; in assay [5], 0%; in assay [6], 7%. Moreover, the “%Inh” value in [7] was determined as 0%; in assay [8], 44%; in assay [9], 9%; in assay [10] it was 0%.

For `CC(=O)Nc1cn2nc(Oc3cccc(NC(=O)c4cccc(C(F)(F)F)c4)c3)ccc2n1`, the “%Inh” value in assay [1] stood at 0%; in assay [2] it was 11%; in assay [3] it was 13%; in assay [4], 4%; in assay [5], 0%; in [6], 0%. The “%Inh” value in assay [7] was found to be 7%; in assay [8] it was 0%; in assay [9], 99.8%; in [10], 100%.

Turning to `CC(C)NCC(Cc1ccccc1)NC(=O)c1cc(Br)c(-c2ccnc3[nH]ccc23)s1.Cl.Cl` (stereo not shown) [GSK1383281], the “%Inh” value in [1] is recorded as 81%; in [2], 98.8%; in assay [3] it was 98.8%; in assay [4] it was 16%; in assay [5], 96.5%; in assay [6], 24%. Further, the “%Inh” value in assay [7] was 17%; in [8], 5%; in assay [9], 0%; in assay [10] it was 66%.

For the compound `CCNC(=O)/C=C/c1n[nH]c2cc(Sc3ccccc3C(=O)NC)ccc12`, the “%Inh” value in assay [1] is 0%; in [2], 14%; in [3], 2%; in assay [4], 0%; in assay [5] it was 3%; in assay [6], 0%. Besides, the “%Inh” value worked out at 0% in assay [7], 0% in [8], 0% in [9] and 80% in assay [10].

As to `CC(C)c1nc(-c2ccc(F)c(NS(=O)(=O)c3c(F)cccc3F)c2)c(-c2ccnc(Nc3ccc(N4CCOCC4)nc3)n2)s1` [GSK1804250], the “%Inh” value in [1] came to 100%; in assay [2], 1%; in assay [3], 1%; in assay [4] it was 35%; in [5] it was 23%; in assay [6] it was 2%. Further, the “%Inh” value in [7] came out at 50%; in assay [8] it was 32%; in assay [9], 95.3%; in assay [10], 89%.

Consider `CN1CCN(Cc2ccc(NC(=O)Nc3ccc(N(C)c4ccnc(Nc5ccc(CS(C)(=O)=O)cc5)n4)cc3)cc2)CC1.Cl` [GW827654], for which the “%Inh” value is listed as 0% in [1]; 0% in assay [2]; 0% in assay [3]; 0% in assay [4]; 22% in [5]; 33% in assay [6]. For the same compound, the “%Inh” value was 88% in [7], 0% in [8], 0% in assay [9] and 100% in [10].

As to `Cc1ccc(NC(=O)c2cccc(N3CCCCC3)c2)cc1-c1ccc(C(=O)NCC2CC2)cc1` [GSK1917008], the “%Inh” value in [1] is on record as 100%; in assay [2], 31%; in [3], 0%; in assay [4] it was 0%; in [5], 26%; in [6], 4%. For the same compound, the “%Inh” value in [7] is on record as 0%; in [8] it was 8%; in assay [9] it was 88%; in assay [10] it was 10%.
